Compounds with a hit are over-represented: about 1.9% of the library has one in this group of screens.
bovine MsrA act – activates bovine MsrA enzyme; purified bovine MsrA, absorbance read-out; activation, % at 10.6 µM; 360,000 compounds, 0.3% hits; AID 602163; in the data active means activation above about 7.5%;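 further: 0% = vehicle and 100% = reference activator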
HTR5A ag – HTR5A agonism, opioid heterodimer counter-screen; 340,000 compounds, 0.61% hits; HTR5A agonist assay, luminescence, cell-based; AID 504692; activation, % at 9.3 µM; in the data active means activation mostly above about 9.5%, no sharp cut-off; inactive means mostly below about 7.6%;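 further: 0% = cells with vehicle only and 100% = reference agonist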
Target sequence (P47898 whole entry, looked up): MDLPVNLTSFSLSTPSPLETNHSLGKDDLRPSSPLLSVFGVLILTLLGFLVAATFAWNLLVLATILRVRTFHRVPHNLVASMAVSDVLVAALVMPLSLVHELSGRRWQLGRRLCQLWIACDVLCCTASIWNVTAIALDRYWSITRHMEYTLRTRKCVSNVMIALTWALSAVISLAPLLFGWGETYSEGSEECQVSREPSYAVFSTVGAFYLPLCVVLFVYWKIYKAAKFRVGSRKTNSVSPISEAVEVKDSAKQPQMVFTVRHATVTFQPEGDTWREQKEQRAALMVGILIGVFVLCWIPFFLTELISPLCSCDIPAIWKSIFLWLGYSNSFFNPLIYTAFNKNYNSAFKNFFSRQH
MsrA inhibitor – bovine MsrA inhibition. purified bovine MsrA, absorbance read-out. inhibition, % at 15.5 µM. 360,000 compounds, 0.75% hits. AID 651718;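 further: 0% = vehicle wells with enzyme and 100% = reference inhibitor wells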
MOR-DOR ag – OPRM1-OPRD1 heterodimerization agonism; 340,000 compounds, 0.3% hits; activation, % at 9.3 µM; cells, luminescence; P35372+P41143; in the data active means activation above about 18%;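 further: 0% = vehicle-treated cells and 100% = reference agonist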
HTR5A inv ag – inverse agonist of human HTR5A in OPRM1-OPRD1 counter-screen; P47898; HTR5A cell line, luminescence, inverse agonism; inhibition, % at 9.3 µM; 340,000 compounds, 0.083% hits; in the data active means inhibition mostly above about 23%, no sharp cut-off; inactive means mostly below about 18%;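 further: 0% = cells with DMSO and 100% = no-cell wells with DMSO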
OPRM1-OPRD1 inv – inverse agonists of human mu-delta opioid receptor heterodimerization. cell-based MOR-DOR heterodimer luminescence, inverse agonism. inhibition, % at 9.3 µM. 340,000 compounds, 0.21% hits; in the data active means inhibition above about 22%, passing the limit was not always enough;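 further: 0% = cells with DMSO and 100% = wells without cells with DMSO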
MsrA inh confirm – bovine MsrA inhibition, confirmed; inhibition, % at 15.5 µM; purified bovine MsrA, absorbance read-out; shares compounds with MsrA inhibitor; 2,300 compounds, 41% hits;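 further: coupled to thioredoxin reductase with NADPH and selenocystamine and DMSO as substrate; 0% = vehicle only and 100% = full effect of reference inhibitor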
The depositor's hits bear a star; . = no result given. Unless noted, no stated cut-off is given here; in the data, active means inhibition above about 4.5%; inactive means the rest.

SMILES	bovine MsrA act	HTR5A ag	MsrA inhibitor	MOR-DOR ag	HTR5A inv ag	OPRM1-OPRD1 inv	MsrA inh confirm
COc1ccc(NC(=O)CN(C)C(=O)/C=C/c2cn(-c3ccccc3)nc2-c2ccc(C)cc2)cc1	-4	2	4.9*	0	-6	3	3
O=[N+]([O-])c1ccc(C2CCCC/C2=N/OCc2ccccc2F)c([N+](=O)[O-])c1 (stereo not given)	-3	5	9.2*	4	-8	-15	6.9*
O=C(NC1CCCC1)C(c1ccccc1)n1c(CSCCOc2ccccc2)nc2ccccc21 (stereo not given)	.	.	0	.	.	.	.
CCCC(=O)N1CCC1(C)C(=O)Nc1scc(C)c1C#N (stereo not given)	-4	.	.	.	.	.	.
Cc1cc(N2CCc3ccccc32)n2ncnc2n1	-2	0	5.3*	-2	18	8	4
Cc1ccccc1CN1CCN(C(=O)[C@H]2O[C@@H](n3cnc(C(N)=O)n3)[C@H](O)[C@@H]2O)CC1	.	.	-2	.	.	.	.
C/C(=N\Nc1ccc([N+](=O)[O-])cc1[N+](=O)[O-])c1cccnc1	-1	1	13*	2	-2	-10	16*
CCOc1cc(/C=N/NC(=O)c2ccc(NC(=O)C3CC3)cc2)ccc1O	-6	-3	5.3*	-3	30	17	4
COc1cc(OC)c(OC)cc1/C=N/NC(=O)c1ccc(=O)n(C)c1	-9	1	10*	-1	-4	5	9.2*
O=C1N=C(N2C=CC(=C3C=CNC=C3)C=C2)/C(=C/N=NC(=O)c2ccccc2O)S1	-5	-1	5.8*	-2	6	10	6.6*
CCOc1cc(C)cc2oc(=O)cc(-c3ccccc3)c12	-1	1	6.5*	3	2	-18	5.1*
COc1ccccc1/C=C/C1=NC(=C\C=C/c2ccccc2)/C(=O)O1	-6	2	6.4*	0	-5	2	2
Cc1cc(N/N=C/c2ccco2)c2ccccc2n1	-3	0	1	-3	3	14	.
Cc1ccc(NC(=O)C2(C)CCN2C(=O)Cc2ccccc2)cc1C (stereo not given)	-1	.	0	.	.	.	.
CC(=O)CC(=O)O[C@@H]1C=C[C@H](NC(=O)OC(C)(C)C)C1	.	.	0	.	.	.	.
O=Cc1ccc(-c2ccc(C(=O)O)cc2)o1	-11	3	7.2*	-2	20	9	4
Cc1c(C=N)c(O)n(C)c(=O)c1C#N	-6	1	5.2*	-3	-29	15	6.6*
COC(=O)c1ccc2nc(-c3ccco3)c(Cc3ccccc3OC)n2c1	.	.	1	.	.	.	.
CCN(CC)S(=O)(=O)c1ccc(N=Cc2c(C)c(C#N)c(=O)n(C)c2O)cc1	-2	3	5.1*	1	-24	-3	7.3*
CC(C)C[C@@H]1COc2cc(F)ccc2S(=O)(=O)N1	.	.	0	.	.	.	.
C=CCCC1CN(Cc2ccc(OC)cc2)S(=O)(=O)c2c(Oc3cc(C)c(C)c(C)c3)cccc2O1 (stereo not given)	.	.	0	.	.	.	.
COC(=O)c1ccc(N)c2c(N)ccc(C(=O)OC)c12	.	.	1	.	.	.	.
O=C(CN1C(=O)S/C(=C\c2ccccc2)C1=O)NC1CCS(=O)(=O)C1 (stereo not given)	-2	2	5.3*	-2	13	10	4
COc1ccc(S(=O)(=O)N2CCCc3nc(-c4ccc(Br)cc4)ccc32)cc1	.	.	1	.	.	.	.
COCc1cc(N2CCN(C(=O)OC(C)(C)C)C[C@@H]2C)ccc1N1CCN(Cc2ccccc2)[C@@H](C)C1	.	.	1	.	.	.	.
SMILES	bovine MsrA act	HTR5A ag	MsrA inhibitor	MOR-DOR ag	HTR5A inv ag	OPRM1-OPRD1 inv	MsrA inh confirm
CC(=O)Oc1cc(C)cc2oc(=O)cc(-c3ccccc3)c12	1	-1	9.1*	-2	5	10	1
O=c1nc(N/N=C/c2ccccn2)cn[nH]1	-2	4	4.7*	0	-13	-1	3
COCc1[nH]nc2c1C(c1ccccc1)N(Cc1ccccc1)C2=O (stereo not given)	.	.	0	.	.	.	.
O=C(O)c1ccc(N/N=C/c2ccc(F)c(F)c2)cc1	-5	6	7.9*	-4	-20	20	5.9*
COc1ccccc1C(=O)COC(=O)CCN=C1NS(=O)(=O)c2ccccc21	-1	2	0	-1	-6	9	.
O=C(CSc1ncn[nH]1)c1ccc2c(c1)OCCO2	3	3	0	2	-21	-13	.

Screening results from PubChem.
